Rows were chosen to be rich in hits. Some 8.2% of all compounds tested hit in one or more screens of this group.
KB-3-1 cytotox: KB-3-1 parental cell cytotoxicity. KB-3-1 viability, CellTiter-Glo ATP luminescence, 72 h. Potency, µM (top dose mostly 46.1 µM), actives largely listed as cytotoxic. 400,000 tested, 1.4% active. AID 1347075; also: % is scaled to controls: 0 for no effect and ±100 for the full control effect; nearly all actives have a fitted effect of over 60% in size
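Parental KB-3-1 viability, qHTS format: 72 h compound exposure, 37 °C; CellTiter-Glo; media-only wells and DMSO plates as controls; concentration-effect fits on corrected data.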
KB-V1 MDR tox: kills drug-selected multidrug resistant KB-V1 cells | KB-V1 MDR cells viability, CellTiter-Glo, 72 h | Potency, µM (series often up to 46.1 µM), hits mostly cytotoxic | 400,000 tested, 3.4% active | AID 1347076; also: % is scaled to controls: 0 for no effect and ±100 for the full control effect; nearly all actives have a fitted effect of over 60% in size
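Following 72 h at 37 degrees C with compound, KB-V1 cell viability was read by CellTiter-Glo luminescence, medium being phenol-red-free DMEM plus 10% FBS; concentration-response parameters came from normalized, curve-fitted qHTS data.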
MCF10A rerep: inducers of DNA re-replication in MCF 10A breast cells; MCF 10A DNA re-replication, Hoechst nuclear intensity, 48 h; Potency, µM (titrated, usually from 46.1 µM), inactives show at the top dose activity, positive = re-replication, actives largely listed as activators; 350,000 tested, 2.9% active; AID 624296; also: % of control where 0% means no effect; nearly all actives have a fitted effect of over 50% in size
ELG1 DNA repair: ELG1-dependent DNA repair inhibition. HEK293T ELG1-luciferase reporter, luminescence, 16 h; DNA damage induced by 5-fluorouridine. Potency, µM (top dose mostly 46.1 µM), without a hit: top-dose activity change, negative = inhibition, hits mostly inhibitors. 330,000 tested, 2.3% active; also: % is scaled to controls: 0 for no effect and ±100 for the full control effect; nearly all actives have a fitted effect of over 55% in size
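In this reporter screen, reduction of luminescence relative to DMSO vehicle indicated activity. Compounds and 5-fluorouridine were added together to 2,000 cells per well, incubated for 16 hr at 37 °C, then developed with ONE-Glo.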
SW480 rerep: DNA re-replication induction in SW480 cells. SW480 DNA re-replication, Hoechst DNA content imaging, 48 h. Potency, µM (top dose mostly 46.1 µM), without a hit: at the top dose re-replication activation, usual class: activators. 340,000 tested, 1.8% active. AID 624297; also: % of control where 0% means no effect; nearly all actives have a fitted effect of over 55% in size
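Quantitative HTS format with DMSO vehicle controls; 48 hr drug incubation at 37 C, then 40 min Hoechst staining and scanning imager measurement at 405 nm excitation.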
* marks the source's active call; other numbers are inactive results; i = inactive; ? = inconclusive; . = not tested or not shown. Calls follow the shape of the dose curve; as a rule, active = well fitted curve in the direction sought with a large enough effect; inconclusive = small, poorly fitted or top-dose-only effect, or another doubt; inactive = no such curve, though single readings can be large; an effect the other way counts as inactive or inconclusive. Potency is read from the fitted curve at half-maximal effect.

SMILES | KB-3-1 cytotox | KB-V1 MDR tox | MCF10A rerep | ELG1 DNA repair | SW480 rerep
CC1CCCCN1S(=O)(=O)c1ccc(C(=O)Nc2nnc(-c3ccccc3Cl)o2)cc1 (centres undefined) | ? | 16µM* | ? | ? | 23%
Cc1cc(C)nc(NN=CC2=C(N3CCOCC3)/C(=C/c3ccc(Cl)cc3)CC2)n1 | i | i | ? | . | 21µM*
CC1CN(C(=O)CCC(=O)NCCCc2ccccc2)c2ccccc2O1 (centres undefined) | i | i | 0% | 5% | -7%
Cc1c(C(=O)NCCC2=CCCCC2)sc2ncnc(N3CCCCC3C)c12 (centres undefined) | i | i | ? | ? | ?
CCC(C)NCCC(=O)Nc1ccc(Cl)c(S(=O)(=O)Nc2ccc(Cl)cc2)c1 (centres undefined) | i | i | 13µM* | -2% | 26%
COc1ccc(S(=O)(=O)N2CCC(NC(=O)Nc3ccc(C)cc3)CC2)cc1 | i | 18µM* | 0% | -13% | 1%
CCCN(C)C[C@@H]1OCCCC[C@@H](C)Oc2ccc(NC(=O)c3ccccc3)cc2C(=O)N([C@H](C)CO)C[C@@H]1C | 4.6µM* | i | . | . | .
O=C(CN1C(=O)C2(SCC(=O)N2c2cccc(Cl)c2)c2ccccc21)NCCc1ccccc1 (centres undefined) | 15µM* | i | . | . | .
O=C(COC(=O)C12CC3CC(CC(Br)(C3)C1)C2)NCc1ccco1 | ? | i | . | . | .
CN(C)C(=O)NC1c2ccccc2-c2ccccc21 | i | i | -7% | -5% | -17%
COc1cccc(C(=O)N=c2sc3cc(S(C)(=O)=O)ccc3n2C)c1 | i | i | 1% | ? | 6.5µM*
Cc1c(Cc2ccccc2)sc(NC(=O)c2ccco2)c1C(N)=O | i | ? | 15µM* | 3% | 1%
FC(F)(F)c1cccc(CN2CCN(c3ncccn3)CC2)c1 | i | i | -4% | . | -22%
O=C(NC(=S)Nc1cc(-c2nc3ccccc3[nH]2)ccc1Cl)c1ccc2c(c1)OCO2 | 18µM* | 7.3µM* | 3.3µM* | ? | 5.8µM*
Cc1cccc2c1Sc1ccc(Cl)cc1CC2N1CCNCC1 (centres undefined) | ? | ? | 12µM* | . | 29%
Cc1ccc(NC(=O)CC2Sc3ccccc3NC2=O)c(C)c1 (centres undefined) | 16µM* | ? | . | . | .
COc1ccc(C[C@@H]2OC3(C=CC(=O)C=C3)O[C@H]2Cc2ccc(OC)cc2)cc1 | 2.3µM* | ? | 0.73µM* | . | 0.92µM*
c1cnc2c(-c3ccc4nccn4c3)cccc2c1 | i | i | . | . | .
COc1ccc(F)cc1CN1CCN(C(=O)c2ccc(S(=O)(=O)N3CCCCCC3)cc2)CC1 | i | i | 0% | . | -20%
Cc1cccc(N2CCN(C(=O)CCCn3c(=S)[nH]c4cc5c(cc4c3=O)OCO5)CC2)c1C | i | 3.7µM* | 15% | 10µM* | 9%
O=S(=O)(Nc1ccc(Cc2ccncc2)cc1)c1ccc(Cl)c(Cl)c1 | ? | 5.8µM* | 53% | -19% | ?
CCC(=O)c1ccc(OCCn2cncn2)cc1 | i | i | -13% | 7% | -5%
Cc1cc(C)c2cc(CN(CCO)C(c3nnnn3Cc3ccc(F)cc3)C(C)C)c(=O)[nH]c2c1 (centres undefined) | . | . | . | 5.2µM* | .
CC(C)Cn1c(N)c(C(=O)COC(=O)/C=C/c2cccs2)c(=O)n(C)c1=O | i | i | 8% | 9.2µM* | 1%
CC1CCCCN1C(=O)c1ccc(COc2ccc([N+](=O)[O-])cc2)o1 (centres undefined) | i | 18µM* | ? | ? | -34%
SMILES | KB-3-1 cytotox | KB-V1 MDR tox | MCF10A rerep | ELG1 DNA repair | SW480 rerep
C#CC[N+](C)(C)CCCCCCCCCCCC | 2.1µM* | i | 26µM* | -26% | 12µM*
CC1Cc2ccccc2C[N+]1(C)CC(=O)c1ccc(I)cc1 (centres undefined) | i | i | . | . | .
CCOC(=O)c1ccc(NC(=O)c2sc3nc(N4CCOCC4)c4c(c3c2N)CCCC4)cc1 | i | i | 2.1µM* | -3% | ?
O=C(CCC(=O)N1Cc2ccccc2Oc2ncccc21)NCc1ccccc1Cl | i | i | . | . | .
CN1CCN(c2ccc(CNC(=O)C3Cc4c(-c5ccc(Cl)cc5)ccnc4O3)cc2)CC1 (centres undefined) | i | ? | . | . | .
Cc1nc2cc(C(=O)N3c4ccccc4CC3C)ccc2s1 (centres undefined) | 21µM* | ? | -4% | -11% | ?
O=S(=O)(c1ccc(N2CCC(c3ccc(Cl)cc3)=N2)cc1)N(CCO)CCO | i | i | ? | ? | 0.58µM*
COc1ccc(-c2nn3c(-c4cccc(C)c4)nnc3s2)cc1OC | i | 16µM* | ? | . | ?
CC(=C/c1ccccc1)/C=N/NC(=O)c1nnn(-c2nonc2N)c1CN1CCC(C)CC1 | i | ? | 6% | ? | ?
COc1ccc(Cl)cc1-c1cc(C(=O)NCc2ccc(C(F)(F)F)cc2)[nH]n1 | i | i | . | . | .
CC(C)(C)OC(=O)N1CCc2onc(-c3ccc(Cl)cc3)c2C1=O | i | i | . | . | .
Cn1c(=O)c2cc(S(=O)(=O)NC(Cc3ccccc3)C(=O)Nc3ccc(F)cc3)ccc2n(C)c1=O (centres undefined) | i | i | . | . | .
Cc1c(C(=O)N/N=C/C(C)C)[nH]c2c([N+](=O)[O-])cccc12 | ? | ? | 21µM* | -4% | ?
COc1ccc(C(=O)N/N=C/c2ccc(OC)c(CN3CCN(c4ccc(F)cc4)CC3)c2)cc1 | ? | ? | -1% | 21µM* | 0%

Screening data deposited in PubChem by National Center for Advancing Translational Sciences (NCATS).
